According to PubChem BioAssay (NCI):
“And” between values parts separate entries of the source, which are not always exact repeats. Equal entries are not always repeated. About 83,000 compounds went through this panel and 20% of them were active in at least one assay; those are over-represented in the sample as a whole.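 Interpretation: 100, growth as untreated; towards 0, rising growth inhibition; 0, no net growth; 0 to -100, cell death. Compounds scoring below 10 were considered active.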 The source made the active and inactive calls.

How the values were obtained:
Assay in all cases: NCI-60 one-dose screen, 48 h (100 = growth as untreated, 0 = no growth, -100 = all killed)
Conditions in all cases: 10 µM unless noted
[1] = test system: SR leukemia
[2] = test system: RPMI-8226 leukemia
[3] = test system: OVCAR-8 ovarian
[4] = test system: OVCAR-5 ovarian
[5] = test system: OVCAR-4 ovarian
[6] = test system: SK-OV-3 ovarian
[7] = test system: IGROV1 ovarian
[8] = test system: OVCAR-3 ovarian
[9] = test system: HS 578T breast
[10] = test system: NCI/ADR-RES ovarian
[11] = test system: T-47D breast
[12] = test system: BT-549 breast
[13] = test system: MDA-MB-435 melanoma
[14] = test system: SW-620 colon
[15] = test system: MCF7 breast
[16] = test system: HCT-116 colon
[17] = test system: HCC-2998 colon
[18] = test system: KM12 colon

Measured: growth

Cc1ccc(/C=C2\COc3ccc(O)c(O)c3C2=O)cc1
active: [2] -12.6% | [3] 4.95% | [4] -22.1% | [7] -37.4% | [8] -21.3% | [10] 3.13% | [11] -7.19% | [12] -13.1% | [13] -24.4% | [14] -32.4% | [16] -22.9% | [17] 9.54% | [18] -19.9%
inactive: [1] 18% | [5] 15.7% | [6] 50% | [9] 20.5% | [15] 15.1%

Cc1nonc1-c1ccc2c(c1)OCO2
inactive: [1] 104% | [2] 94.1% and 91.7% | [3] 98.2% and 96.7% | [4] 111% and 121% | [5] 108% and 97.2% | [6] 97.3% and 107% | [7] 108% and 116% | [8] 101% and 105% | [9] 107% and 145% | [10] 97.7% | [11] 88.5% and 98.4% | [12] 111% and 115% | [13] 89.9% and 109% | [14] 105% and 107% | [15] 99.6% and 98.3% | [16] 112% and 98.5% | [17] 100% and 107% | [18] 95.4% and 116%

CN1CCCc2cc(/C=C3\SC(=S)N(C(Cc4ccc(O)cc4)C(=O)O)C3=O)ccc21 (stereo not given)
inactive: [1] 105% | [2] 95.8% | [3] 99.2% | [4] 101% | [5] 98.2% | [6] 107% | [7] 102% | [8] 95.5% | [9] 102% | [10] 100% | [11] 87.1% | [12] 106% | [13] 103% | [14] 102% | [15] 94.5% | [16] 106% | [17] 93.6% | [18] 105%

Cc1cccc(-c2nnc(SCC(=O)Nc3ncc(Cc4ccccc4)s3)n2N2C(=O)CSC2=S)c1
inactive: [1] 44.8% | [2] 77.2% | [3] 24.7% | [4] 72.7% | [6] 87.2% | [7] 50.5% | [8] 50.8% | [10] 80.2% | [11] 43.8% | [12] 78.5% | [13] 48.5% | [14] 49.6% | [15] 56.2% | [16] 25% | [17] 70.9% | [18] 71.7%
active: [5] -14.9% | [9] 1.22%

Cc1nc2cccc(NCCCCC(=O)NO)c2c(=O)n1-c1ccccc1
inactive: [1] 29.4% | [2] 36.1% | [3] 39.5% | [4] 31.1% | [5] 68.7% | [6] 50.8% | [7] 58.2% | [8] 68.1% | [9] 55.2% | [10] 75.3% | [11] 54.5% | [12] 86.8% | [13] 53.8% | [14] 47.5% | [15] 57.9% | [16] 27.3% | [17] 82% | [18] 73.8%

Cc1ccccc1SSc1ccccc1C
inactive: [1] 65.4% | [2] 98.5% | [3] 84.1% | [4] 75.5% | [5] 94.5% | [6] 96.9% | [7] 84.6% | [8] 120% | [9] 97.7% | [10] 86.4% | [11] 101% | [12] 83.9% | [13] 110% | [14] 55% | [15] 56.1% | [16] 55% | [17] 128% | [18] 96.9%

COc1cc(-c2nc(SCCC(C)C)nc(Nc3ccc(F)cc3)c2C#N)cc(OC)c1OC
inactive: [1] 73.1% | [2] 91.2% | [3] 40.7% | [4] 95% | [6] 47.3% | [7] 69.6% | [8] 19.8% | [9] 50.1% | [10] 77.7% | [11] 65.7% | [12] 74.9% | [13] 79.4% | [14] 80.1% | [15] 87% | [16] 22% | [17] 102% | [18] 78.6%
active: [5] 2.39%

Cc1nc(Nc2ncc(C(=O)Nc3c(C)cccc3Cl)s2)cc(N2CCN(CCO)CC2)n1
active: [6] -7.55% and -25.8% | [7] -16.4% and -37% | [9] -8.57%
inactive: [1] 40.4% and 14.7% | [2] 92.8% and 61.1% | [4] 23.7% and 10.2% | [5] 52.8% and 44.8% | [8] 37.3% and 20.4% | [10] 45.8% and 23.7% | [12] 55.3% and 32.2% | [13] 62.6% and 27.1% | [14] 103% and 52.6% | [15] 66.1% and 54.4% | [17] 110% and 81% | [18] 81.3% and 28.1%
24.2% (inactive) and -24.8% (active): [3]
40.7% (inactive) and 2.99% (active): [16]
40.8% (inactive) and -2.8% (active): [11]

CCN(CC)CC#CCOC(=O)[C@]1(C)CCC[C@]2(C)c3ccc(C(C)C)cc3CC[C@@H]12
inactive: [1] 79.3% | [2] 21.3% | [3] 94.2% | [4] 93.5% | [5] 71.3% | [6] 89.2% | [7] 86.2% | [8] 90.6% | [9] 90.2% | [10] 84.5% | [11] 78.6% | [12] 92.7% | [13] 91.6% | [14] 87.7% | [15] 82.6% | [16] 58.3% | [17] 91.5% | [18] 85.3%

Cc1ccc(Nc2nc(-c3cc(O)c(C)c(C)c3O)cs2)cc1
inactive: [1] 70.3% | [2] 77.5% | [3] 84.1% | [4] 109% | [5] 105% | [6] 105% | [7] 92.9% | [8] 104% | [9] 97.9% | [10] 73% | [11] 35.5% | [12] 98.1% | [13] 66.4% | [14] 111% | [15] 71.9% | [16] 105% | [17] 112% | [18] 60.9%

N=C(N)c1ccc(-c2ccc(-c3ccc(F)cc3)s2)nc1
inactive: [3] 68.9% | [4] 77.6% | [5] 79.7% | [6] 86.3% | [7] 65.7% | [8] 76.9% | [9] 84.2% | [10] 93.5% | [11] 76.3% | [12] 82.1% | [13] 70.2% | [14] 26% | [15] 21.9% | [17] 16.2% | [18] 18.7%
active: [1] 3.85% | [2] 5.51% | [16] 3.54%

C[C@]12CCc3c(ccc4cc(O)ccc34)[C@@H]1C[C@H](O)[C@@H]2O
inactive: [1] 110% | [2] 97.1% | [3] 94% | [4] 104% | [5] 106% | [6] 106% | [7] 103% | [8] 96.7% | [9] 84.9% | [10] 96% | [11] 98.8% | [12] 94.7% | [13] 99% | [14] 96.4% | [15] 132% | [16] 104% | [17] 109% | [18] 108%

N=c1c2c(-c3ccccc3)c(-c3ccccc3)oc2ncn1NC(=O)c1cccnc1
inactive: [1] 77.7% | [2] 97.5% | [3] 97.7% | [4] 109% | [5] 101% | [6] 99.2% | [7] 95.7% | [8] 111% | [9] 103% | [10] 107% | [11] 96.2% | [12] 103% | [13] 104% | [14] 106% | [15] 98.5% | [16] 96.1% | [17] 118% | [18] 95.6%

CC(=O)c1c(C)nc2ccccc2c1/C=C/c1cccc(C)c1
inactive: [1] 23.3% | [2] 56% | [3] 69.4% | [4] 83.6% | [5] 67.2% | [6] 69.7% | [7] 48.1% | [8] 45.5% | [9] 62.5% | [10] 29.8% | [11] 38.6% | [12] 64.2% | [14] 29.4% | [15] 24.2% | [16] 32.9% | [17] 79.4% | [18] 52.1%
active: [13] 5.84%

OCCN1CCN(c2cc(-c3cccc(OC(F)(F)F)c3)nc3ccc(N4CCCC4)cc23)CC1
active: [1] 3.39% | [14] 2.96%
inactive: [2] 43.1% | [3] 54.3% | [4] 69.4% | [5] 54.9% | [6] 74.5% | [7] 36.9% | [8] 46.7% | [9] 53.9% | [10] 48.5% | [11] 32.2% | [12] 80.5% | [13] 29.7% | [15] 17.5% | [16] 15.6% | [17] 22.9% | [18] 23.4%
